Test results: PubChem BioAssay (NCI)
About 79,000 compounds went through this panel and 15% of them were active in at least one assay; those are over-represented in the sample as a whole. Unmarked numbers belong to inactive results. Calls of active or inactive are those of the source. No stated cut-off is given here; in the data, active means growth inhibition above about 70%; inactive means the rest.

Assay: NCI Yeast Anticancer Drug Screen. Data for the mec2-1 strain (AID 157)
Settings: S. cerevisiae mec2-1 strain, stronger effect = higher value
Experimental: Growth inhibition of yeast strains with defined genetic alterations is measured as a screen for potential anti-cancer activity. Selected strains with alterations in DNA damage repair or cell cycle control were exposed to compounds and growth inhibition was measured relative to vehicle treated controls. The strain used in this assay is mec2-1

[1] = at 5.0 µM (retest, dose inferred, filed as 0.5)
[2] = at 50.0 µM (retest, dose inferred, filed as 5.0)

| SMILES | growth inhibition (at 1.2 µM) [%] | growth inhibition (at 3.7 µM) [%] | growth inhibition [1] | growth inhibition (at 11.0 µM) | growth inhibition (at 33.0 µM) | growth inhibition [2] | growth inhibition (at 50.0 µM) | growth inhibition (at 100.0 µM) |
| --- | --- | --- | --- | --- | --- | --- | --- | --- |
| c1ccc2c(c1)-c1nc3ccccc3cc1C2N1CCOCC1 (stereo not given) | 1 | 1 | 4% | 2% | 5% | 8% | 13.2% | 17% |
| Cn1c2ccccc2c(=O)c2cc(NC(=O)CCCCC(=O)Nc3ccc4c(c3)c(=O)c3ccccc3n4C)ccc21 | -5 | -2 | -7% | 2% | 13% | 6% | 12.4% | 47% |
| O=[N+]([O-])c1ccc([N+]2=NC(c3ccccc3)=NN(c3ccccc3)C2)cc1 | -2 | -2 | -9% | 0% | 9% | 6% | 18.4% | 42% |
| CC(=O)Oc1ccc2c(c1)Cc1cc(N=C3C=CC(=O)O3)ccc1-2 | 15 | 37 | 72% (active) | 98% (active) | 99% (active) | 99% (active) | 99.4% (active) | 96% (active) |
| COC(=O)C1=C(C)NC(C)=C(C(=O)OCCCN2CCC(c3ccccc3)(c3ccccc3)CC2)C1c1cccc([N+](=O)[O-])c1 (stereo not given) | -1 | 16 | 9% | 98% (active) | 98% (active) | 98% (active) | 95.9% (active) | 92% (active) |
